# Experimental data reported in PubChem BioAssay AID1159606 (Sanford-Burnham Center for Chemical Genomics, 2016).
# The campaign covered roughly 360,000 compounds. About 7,300 (2%) were called active. Many of the other results were omitted from the sample, so actives are more common in it than they were. Values without a mark were called inactive. Cut-off read from the data, not from the text of the source: active = inhibition above about 50%; inactive = the rest.
# Assay: inhibitors of TWEAK-Fn14 signaling, primary screen, luciferase reporter cells, uHTS (AID 1159606)
# Details: TWEAK-stimulated Fn14 reporter cells, luciferase luminescence, 8 h; at 10 µM; hits give high values
row,SMILES,inhibition
1,O=C(/C(=C/c1cccc(Cl)c1)c1nc2ccccc2[nH]1)c1ccccc1,72.2% (active)
2,N#CC1=C(N)OC2=C(C(=O)CCC2)C1C1CC=CCC1 (stereo not given),24.8%
3,CCCCNc1c(-c2ccc(OC)c(Sc3ccc(OC)cc3)c2)nc2ccc(Cl)cn12,5.14%
4,COc1ccc(S(=O)(=O)N2CCOCC2)cc1NC(=O)CC1CC2CCC1C2 (stereo not given),3.62%
5,O=S1(=O)CC(N2CCN(Cc3ccccc3F)CC2)CN1Cc1cn(Cc2cccc(C(F)(F)F)c2)nn1 (stereo not given),10.4%
6,O=S1(=O)CC(N2CCN(CCO)CC2)CN1Cc1cn(Cc2ccc(Cl)cc2)nn1 (stereo not given),-0.1%
7,COc1ccc(-n2ncc3c(N4CCc5ccccc54)ncnc32)cc1,-15.6%
8,O=C(/C=C\c1cn(-c2ccccc2)nc1-c1cccs1)N1CCOCC1,98.4% (active)
9,COc1ccc(/C=C/C(=O)Nc2ccc(C)cc2)cc1S(=O)(=O)N1CCOCC1,-4.91%
10,COc1nc(OC)nc(N(C)CCO)n1,5.06%
11,O=C(CC[C@H]1O[C@@H](n2ccc(=O)[nH]c2=O)[C@H](O)[C@@H]1O)N[C@H](Cc1ccccc1)C(=O)NCc1ccco1,10.1%
12,CC1(C(=O)O)CCCN(C(=O)/C=C/c2ccccc2)C1 (stereo not given),3.38%
13,c1ccc(Cc2c(-c3ccco3)nc3c4ccccc4ccn23)cc1,57.8% (active)
14,Nc1nc2c(Br)ccc(Br)c2cc1C(=O)NCCc1ccccc1,14.3%
15,Cc1ccc(Cc2c(-c3ccc(Cl)cc3)nc3c4ccccc4ccn23)cc1,22%
16,CC(C)C[C@@H]1COc2cc(N3CCC[C@@H]3CO)ccc2S(=O)(=O)N1,15.8%
17,OCCNc1nc(Nc2ccc(Cl)c(Cl)c2)nc2ccccc12,84.3% (active)
18,COc1ccc2[nH]c3c(c2c1)CCN1C(=O)C(CC(=O)NCCCN(C)C)C[C@H](C(=O)N2CCOCC2)[C@@]31CCC1CCCC1 (stereo not given in full),-4.84%
19,CCN(CC(=O)NC1CCS(=O)(=O)C1)c1nc(-c2cccnc2)nc2ccccc12 (stereo not given),0.56%
20,COC(=O)Cc1[nH]n(-c2nc3ccccc3s2)c(=O)c1C(C)=Nc1ccc(OC)cc1,101% (active)
21,COc1cc(OC)cc(C(=O)NCCSCc2ccc(Cl)cc2)c1,0.23%
22,Cc1ccccc1Cn1nc(C)c(NC(=O)C(F)(F)F)c1C,-0.38%
23,CC(Nc1nc(N2CCCC2)nc2ccccc12)c1ccccc1 (stereo not given),-2.01%

row,SMILES,inhibition
1,COc1ccc(C(=O)OCC(=O)Nc2cccc(C(C)=O)c2)cc1OC,11.4%
2,COc1cccc(-n2c(=S)[nH]c3c(oc4ccccc43)c2=O)c1,22.3%
3,S=c1[nH]nc(/C=C/c2ccccc2)o1,9.4%
4,COc1cc(-c2nnc(Cn3cc(C(F)(F)F)ccc3=O)o2)cc(OC)c1OC,-25.3%
5,COc1nc(N(C)C)nc(N2CC(=O)N(CCNS(=O)(=O)c3ccc(C)cc3)C2=N)n1,-3.28%
6,CCc1nccn1CCC(=O)N1CCCC(N2CCN(c3ccccc3F)CC2)C1 (stereo not given),-3.5%
7,CC(C)Nc1ncnc2c1ncn2[C@H]1CN(Cc2ccncc2)C[C@@H](CO)O1,-31.2%
8,CSc1ccc(Cl)c(C(=O)OCC(=O)N2CC(C)OC(C)C2)c1 (stereo not given),3.56%
9,CCOC(=O)C1(CC2CCCCO2)CCN(Cc2nc(-c3cccs3)oc2C)CC1 (stereo not given),-0.53%
10,O=C(NN=Cc1ccc2c(c1)CCC2)c1ccccc1O,-39.1%
11,Cc1ccc(Nc2nc(-c3ccc(O)cc3O)cs2)nc1,-37.9%
12,O=C(NCC(c1cccs1)N1CCOCC1)c1cc(Cl)ccc1[N+](=O)[O-] (stereo not given),7.3%
13,O=S(=O)(NCc1ccccn1)c1ccc(Br)s1,-7.41%
14,COc1ccc2c(c1OC)C(=O)OC2Nc1nc(-c2ccccc2)cs1 (stereo not given),66.1% (active)
15,CSC1=NN(c2ccccc2)CN(c2ccccc2)N1C,11.5%
16,COc1cc(N2C(=O)CSC2=S)cc(OC)c1OC,58.5% (active)
17,CCOC(=O)/C(=N\Nc1cc(Cl)ccc1Cl)N1CCN(C)CC1,-34.9%
18,COc1ccc(C=C(C#N)C#N)c(CSc2ccccn2)c1,9.11%
19,Cc1ccccc1-c1csc(C(O)c2cccc(Cl)c2)n1 (stereo not given),-4.88%
20,CCOC(=O)C(=Cc1ccccc1OC)C(=O)OCC,81.9% (active)
21,C/C(=N/NC(=S)Nc1ccccc1)c1ccc2c(c1)OCO2,-46.3%
22,Oc1c(Cl)cc(Cl)c(Cl)c1Cc1c(O)c(Cl)cc(Cl)c1Cl,64% (active)
